Only some compounds are listed: those with a hit (about 2.7% of all), similar ones and a draw of the others.
KDM5B inh – KDM5B demethylase inhibition. KDM5B demethylase, FDH-coupled NADH fluorescence (FDH is formaldehyde dehydrogenase). Potency, µM (titrated, usually from 57.7 µM), hits mostly inhibitors. 2.6% of 220,000 active. AID 1347165; active means well fitted inhibition curve with a large enough effect; inconclusive means small, poorly fitted or top-dose-only effect; inactive means no such curve, though single readings can be large or run the other way; further: nearly all actives have a fitted effect of over 70% in size
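Inhibition is measured as reduced NADH fluorescence generation from FDH coupling to formaldehyde release. Truncated KDM5BΔAP at 200 nM final acts on H3K4me3 peptide (12.5 µM in substrate mix) in pH 7.5 HEPES buffer with Tween-20, 30 min, room temperature.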
IP6K1 inh – IP6K1 kinase inhibition. Q92551. IP6K1 kinase, ADP-Glo luminescence, 2 h; hits give low values. activity change, % (series mostly up to about 58 µM). 0.81% of 140,000 active. AID 1645851; in the data active means activity change below about -25%
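ADP-Glo luminescence measures ADP made by human IP6K1 during a 2 h RT reaction with ATP/IP6 (mix at 1.3 mM/130 uM); top library doses 57.5 and 19.1 uM final.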
Each line names hits and unclear results; the compound was inactive in the other large screens; ! = a repeat was not active.

C#CCNC(=O)c1cc(-c2ccc(Cl)cc2)nc2c1cnn2C	none (no result: KDM5B inh)
CCc1ccc(C(C)NC(=O)Cn2cnc(C#N)n2)cc1 (stereo unspecified)	none (no result: IP6K1 inh)
O=C(CCc1ccnc(N2CCOCC2)c1)NCc1cnccn1	KDM5B inh inconclusive
COc1ccc(CNC(=O)[C@@H]2Cc3nc[nH]c3CN2Cc2ccc(OC)c3ccccc23)cc1	KDM5B inh inconclusive
CC(Nc1nc(-c2ccc(CNC(=O)C(C)(C)C)s2)cs1)c1ccccc1 (stereo unspecified)	none (no result: IP6K1 inh)
COc1ccc(Nc2ccnc(N3CCC(N[S+](=O)([O-])c4cccc(C(F)(F)F)c4)CC3)n2)cc1	none (no result: KDM5B inh)
Fc1cc(Nc2ncc(-c3ccccc3)c3c2OCC3)cc(N2CCOCC2)c1	KDM5B inh 13µM
Cn1ncc2c(C(=O)NC3CCCCC3)cc(-c3ccccc3C(F)(F)F)nc21	none (no result: KDM5B inh)
Cc1cccc2[nH]c(CNC(=O)C3CCC(=O)N(CC4CCCCC4)C3)nc12 (stereo unspecified)	none
O=C(Nc1ccc2c(c1)CCC2)c1cc2n(n1)CC(c1ccc(Cl)cc1)OC2 (stereo unspecified)	KDM5B inh 31.6µM
COCCNc1ncc(-c2ccncc2)c2c1OCC2	KDM5B inh inconclusive
Oc1ccccc1CN1CCNc2cnc(-c3ccccc3)cc2C1	KDM5B inh inconclusive
CC#CCn1cc2c3c(cccc31)[C@H](CC(C)C)N[C@H](C(=O)N1CCN(CCOC)CC1)C2	KDM5B inh 28.2µM
CC1=C[C@@H](CN2CCN(CCO)CC2)[C@H](C(C)C)C[C@H]1Cc1nnc(-c2ccc(N(C)C)cc2)o1	KDM5B inh inconclusive
COc1ccc2[nH]c3c(c2c1)CCNC31CCN(C2CCCC2)CC1	KDM5B inh 22.4µM
c1ccc(Nc2ncc(-c3ccccc3)c3c2OCC3)cc1	none
COCCNC(=O)c1ccc2nnc(-c3cncc(Cl)c3)n2c1	KDM5B inh 100µM
COc1ccc(C2CCCN2CC(=O)N(CCC#N)c2ccccc2)cc1 (stereo unspecified)	none (no result: IP6K1 inh)
Cc1ccc2c(C(=O)N3CCN(CC(C)C)CC3)cc(NC(=O)C3CCC3)cc2n1	KDM5B inh 22.4µM
O=C(Nc1cccc(F)c1)N1Cc2[nH]cnc2C[C@H]1c1nc(-c2ccc(Cl)cc2)no1	none
Cc1c(-c2ccccc2)oc2c(C(=O)N3CCCN(Cc4ccc(F)cc4)CC3)cccc2c1=O	none (no result: IP6K1 inh)
O=C(O)Cn1cc(C(C(=O)O)N2CCN(Cc3cccnc3)CC2)c2ccc(Cl)cc21 (stereo unspecified)	none (no result: IP6K1 inh)
COC(=O)CNC(=O)c1cc(C(C)(C)C)nc2c1cnn2C	KDM5B inh 89µM
COc1ccc(CN[C@H]2C[C@H]3C(=O)NC[C@@H](CCC(=O)NCc4ccccc4)N3C2)cc1	KDM5B inh 35µM
O=C(Cc1ccccc1)N1CCC2(CC1)CC(c1cccc(C(F)(F)F)c1)=NO2	none (no result: KDM5B inh)
COc1ccc(Cl)cc1-c1ncc2c(n1)OCCN(c1ccccc1)C2=O	KDM5B inh 28µM
Cc1nc(CN2Cc3nc(-c4cc5ccccc5o4)ccc3OCC2=O)cs1	KDM5B inh inconclusive
Cc1noc(C)c1-c1cnc(Nc2ccc(F)cc2)c2c1CCO2	KDM5B inh inconclusive
Cc1cc(F)ccc1-c1[nH]nc2ncc(-c3ccnn3C)nc12	KDM5B inh inconclusive
CCCNC(=O)[C@@H]1Cc2cn(Cc3c(C)noc3C)c3cccc(c23)[C@H](CC(C)C)N1	KDM5B inh inconclusive
O=C1COc2ccc(-c3ccccc3)nc2CN1	none
COC(=O)CNC(=O)c1nc(-c2ccccc2OC)c2ccccn12	KDM5B inh 89µM
O=c1cc(N2CCOCC2)oc2c(NCc3cnccn3)nccc12	KDM5B inh 35µM
CNC(=O)c1cc(Br)cn2ccnc12	KDM5B inh 35µM
O=C(NC1CCCC1)c1nc2cccnc2n(Cc2ccccc2)c1=O	none (no result: KDM5B inh)
Cc1ccccc1-c1[nH]nc2ncc(-c3ccnn3C)nc12	KDM5B inh 35µM
O=C(N[C@H]1CCN2C(=O)c3cc(/C=C/c4ccccc4)ccc3NC(=O)[C@H]12)C1CCCC1	KDM5B inh 31.6µM
O=C(Nc1ncc(-c2cccc(F)c2)c2c1OCC2)c1ccc(Cl)cc1	KDM5B inh inconclusive
COc1ccc(-c2ccnc3nc(-c4cccs4)nn23)cc1	KDM5B inh inconclusive
COc1ccc(Nc2ccnc(N3CCC(NC(=O)c4ccccc4OC)CC3)n2)cc1	none (no result: KDM5B inh)
O=C(NCC1CCCO1)c1cccc2ccccc12 (stereo unspecified)	none (no result: IP6K1 inh)
c1ccc(Oc2cc3c(cn2)NCCN(CC2CCOCC2)C3)cc1	KDM5B inh inconclusive
CCCn1nc(C(=O)Nc2ccc(OC)cc2)c2ccccc2c1=O	none (no result: IP6K1 inh)
Cn1ncc2c(C(=O)NC3CC3)cc(-c3ccc(Cl)nc3)nc21	none (no result: KDM5B inh)
O=C(NCc1cccnc1)c1cccnc1N1CC2CC(C1)[C@H]1CCCC(=O)N1C2 (stereo partly specified)	KDM5B inh 28µM
Cc1noc(C)c1S(=O)(=O)Nc1c(NCc2ccccc2)c2ccccc2oc1=O	none (no result: IP6K1 inh)
Cc1ccc(NC(=O)NCc2nc(-c3ccccc3C)oc2C)cc1F	none (no result: IP6K1 inh)
CCOc1ccc(C2Cn3nnc(-c4nc(-c5ccccc5C)no4)c3CO2)cc1 (stereo unspecified)	KDM5B inh inconclusive
COc1ccccc1-c1nc(C(=O)NCc2ccc(F)cc2)n2ccncc12	KDM5B inh 89µM
COC(=O)CNC(=O)C1CCCN1c1nc2ncccc2o1 (stereo unspecified)	KDM5B inh inconclusive
C=CCNC(=O)N[C@H]1CO[C@H]2[C@@H]1OC[C@@H]2Nc1nccc(-c2ccc(OC)cc2)n1	KDM5B inh 35.5µM
COCCNC[C@@H]1C=C(C)[C@H](Cc2nnc(-c3ccc(N(C)C)cc3)o2)C[C@H]1C(C)C	KDM5B inh 28.2µM
CNC(=O)c1cc(C2CC2)nc2c1c(C1CCCN([S+](=O)([O-])c3ccc(C)cc3)C1)nn2C (stereo unspecified)	none (no result: KDM5B inh)
CCOc1ccccc1-c1noc(-c2nnn3c2COC(c2ccc(OC)cc2)C3)n1 (stereo unspecified)	KDM5B inh 17.8µM
Cn1ccnc1-c1ccc(N2CC[C@](C)(O)[C@@H](O)C2)nn1	KDM5B inh inconclusive
C=CCn1cc2c3c(cccc31)[C@H](CC(C)C)N[C@H](C(=O)N1CCN(CCOC)CC1)C2	KDM5B inh inconclusive
COc1ccc(Nc2cc(C)nc(Nc3ccc(NC(=O)C(C)(C)C)cc3)n2)cc1	none (no result: IP6K1 inh)
NC(=O)c1cccc(-c2cc(-c3cccnc3)c3cncn3c2)c1	KDM5B inh inconclusive
c1cncc(CN2CCC(C3CCN(Cc4ccc[nH]4)C3)CC2)c1 (stereo unspecified)	KDM5B inh 14.1µM
CS(=O)(=O)N1CCC(C2CCN(Cc3ccc[nH]3)C2)CC1 (stereo unspecified)	KDM5B inh inconclusive
COc1ccc(-c2ccnc(N[C@H]3CO[C@H]4[C@@H]3OC[C@H]4OCC(=O)N(C)C)n2)cc1	KDM5B inh 35.5µM
c1ccc(N2CCCC2)c(-c2nc(C3CCOC3)no2)c1 (stereo unspecified)	KDM5B inh inconclusive
CC(CCc1ccccc1)NC(=O)c1ccc(Cn2ccn3nc4c(c3c2=O)CCCC4)cc1 (stereo unspecified)	KDM5B inh 35µM
CCN1CC(C(=O)N2CCN(Cc3cc(OC)ccc3OC)CC2)CC1=O (stereo unspecified)	none
O=C(NCc1cccc(F)c1)c1ccc(N2CC3CC(C2)[C@H]2CCCC(=O)N2C3)nc1 (stereo partly specified)	none
COc1cc(F)ccc1-c1ccnc2nc(CCc3ccccc3)nn12	KDM5B inh 25µM
COc1ccc(CC(=O)N[C@H]2C[C@@H](c3nc(-c4ccc5ccccc5c4)no3)N(C)C2)cc1	KDM5B inh inconclusive
O=S(=O)(CCN1CCOC2CCCCC21)c1ccccc1 (stereo unspecified)	none (no result: IP6K1 inh)
O=C(Cn1nc2c(cc1=O)CCCCC2)NC1CCCc2c1[nH]c1c(Cl)cccc21 (stereo unspecified)	none
c1cc(-c2cc(-c3ccncc3)c3cncn3c2)cc(N2CCOCC2)c1	none
